# Experimental data: PubChem BioAssay
# For some of these results: Potency and affinity values are given separately. The source made the active and inactive calls. Entries that show only a call come without a potency. Unless noted, how the calls were made is not given here.
# How the values were obtained:
# [1] = antimalarial activity against Dd2 strain (AID 2302;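 active means growth inhibition above 50% at the single 2 µM test dose, taken to imply half-maximal potency below 2 µM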); conditions: P. falciparum Dd2 in RBCs, LDH growth readout, 72 h; at 2 µM; active compounds read high
# [2] = HepG2 cytotoxicity, primary screen, cytotoxicity control for P. falciparum antimalarial project, cell-based, ATP luminescence (AID 2303;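 active means inhibition above 50%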); conditions: HepG2 viability, 24-48 h, at 10 µM, active compounds read high
# [3] = biological target: L-lactate dehydrogenase (Plasmodium falciparum (isolate CDC / Honduras)) (UniProt Q27743); assay: PfLDH activity inhibition – cell lysate, 3D7 strain, counter-screen for P. falciparum growth inhibition project (AID 2304); conditions: P. falciparum 3D7 crude extract, LDH APAD/NBT absorbance; at 2 µM; active compounds read high
# Sequence of L-lactate dehydrogenase (Plasmodium falciparum (isolate CDC / Honduras)) (Q27743 whole entry, looked up): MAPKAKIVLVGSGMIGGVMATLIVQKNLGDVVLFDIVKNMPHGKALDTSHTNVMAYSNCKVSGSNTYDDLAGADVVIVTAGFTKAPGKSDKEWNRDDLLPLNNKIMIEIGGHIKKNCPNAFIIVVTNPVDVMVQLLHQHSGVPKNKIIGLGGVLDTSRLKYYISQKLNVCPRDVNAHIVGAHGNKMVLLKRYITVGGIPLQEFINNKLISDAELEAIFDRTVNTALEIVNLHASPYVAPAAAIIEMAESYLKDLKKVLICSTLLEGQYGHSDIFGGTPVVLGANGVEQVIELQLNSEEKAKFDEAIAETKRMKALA
# [4] = inhibition of 3D7 malaria parasite growth – strain 3D7 (AID 2306); conditions: P. falciparum 3D7 erythrocytic growth, LDH absorbance, 72 h; at 2 µM; active compounds read high
# [5] = biological target: Calcium-dependent protein kinase 1 (Plasmodium falciparum (isolate 3D7)) (UniProt P62344); assay: PfCDPK1 kinase inhibitors, biochemical, TCAMS library (AID 1159585; cut-off not given, nearly all actives have IC50 up to about 0.98 µM;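 further: inhibitors leave more ATP so luminescence rises with inhibition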); conditions: recombinant PfCDPK1, Kinase-Glo ATP depletion luminescence
# Sequence of Calcium-dependent protein kinase 1 (Plasmodium falciparum (isolate 3D7)) (P62344 whole entry, looked up): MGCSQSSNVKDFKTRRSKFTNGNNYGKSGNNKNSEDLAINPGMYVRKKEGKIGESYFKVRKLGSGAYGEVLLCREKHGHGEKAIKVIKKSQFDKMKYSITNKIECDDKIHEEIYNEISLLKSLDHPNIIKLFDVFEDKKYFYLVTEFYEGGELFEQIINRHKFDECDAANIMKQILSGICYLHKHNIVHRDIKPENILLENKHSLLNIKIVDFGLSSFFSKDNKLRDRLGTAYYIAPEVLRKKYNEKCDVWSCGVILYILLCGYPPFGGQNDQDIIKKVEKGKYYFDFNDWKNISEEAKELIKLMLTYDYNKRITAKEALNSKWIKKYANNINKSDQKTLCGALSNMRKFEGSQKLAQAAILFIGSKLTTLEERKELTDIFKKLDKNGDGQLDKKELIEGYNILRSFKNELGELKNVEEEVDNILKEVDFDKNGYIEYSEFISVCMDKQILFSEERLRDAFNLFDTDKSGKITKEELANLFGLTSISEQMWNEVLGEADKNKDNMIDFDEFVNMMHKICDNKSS
# [6] = biological target: Plasmodium falciparum protein kinase 6 (PK6, PF3D7_1337100) (UniProt Q8IDW1); assay: PfPK6 kinase inhibitors, biochemical, TCAMS library (AID 1159586); conditions: recombinant PfPK6, Kinase-Glo ATP depletion luminescence
# Sequence of Plasmodium falciparum protein kinase 6 (PK6, PF3D7_1337100) (Q8IDW1 1-305): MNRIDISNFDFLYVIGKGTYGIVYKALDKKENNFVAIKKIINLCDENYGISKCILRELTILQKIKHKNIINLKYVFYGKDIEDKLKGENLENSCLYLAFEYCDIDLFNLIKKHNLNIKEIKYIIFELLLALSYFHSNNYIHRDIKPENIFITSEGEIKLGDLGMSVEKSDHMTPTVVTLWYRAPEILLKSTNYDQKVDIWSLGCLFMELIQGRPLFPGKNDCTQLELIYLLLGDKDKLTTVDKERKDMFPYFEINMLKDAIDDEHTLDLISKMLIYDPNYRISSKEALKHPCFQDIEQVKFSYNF
# [7] = biological target: Protein kinase 7 (PK7), Plasmodium falciparum 3D7 (PF3D7_0213400) (UniProt Q7YTF7); assay: inhibition of Plasmodium PK7 catalytic activity – biochemical, TCAMS antimalarial set, Kinase-Glo luminescence (AID 1159587); conditions: recombinant PfPK7, Kinase-Glo ATP depletion luminescence
# Sequence of Protein kinase 7 (PK7), Plasmodium falciparum 3D7 (PF3D7_0213400) (Q7YTF7 1-343): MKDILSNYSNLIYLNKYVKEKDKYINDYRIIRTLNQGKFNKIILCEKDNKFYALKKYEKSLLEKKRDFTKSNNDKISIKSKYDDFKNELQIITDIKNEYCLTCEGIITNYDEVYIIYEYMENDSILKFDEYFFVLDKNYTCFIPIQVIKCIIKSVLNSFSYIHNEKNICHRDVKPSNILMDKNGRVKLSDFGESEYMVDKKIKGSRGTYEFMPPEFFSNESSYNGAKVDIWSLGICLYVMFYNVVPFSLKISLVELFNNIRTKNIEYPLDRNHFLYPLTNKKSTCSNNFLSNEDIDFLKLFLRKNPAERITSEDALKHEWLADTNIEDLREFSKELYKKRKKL
# [8] = biological target: Calcium-dependent protein kinase 4 (Plasmodium falciparum (isolate 3D7)) (UniProt Q8IBS5); assay: PfCDPK4 kinase inhibitors, biochemical, TCAMS library (AID 1159588; cut-off not given, nearly all actives have IC50 up to about 0.91 µM); conditions: recombinant PfCDPK4, Kinase-Glo ATP depletion luminescence
# Sequence of Calcium-dependent protein kinase 4 (Plasmodium falciparum (isolate 3D7)) (Q8IBS5 whole entry, looked up): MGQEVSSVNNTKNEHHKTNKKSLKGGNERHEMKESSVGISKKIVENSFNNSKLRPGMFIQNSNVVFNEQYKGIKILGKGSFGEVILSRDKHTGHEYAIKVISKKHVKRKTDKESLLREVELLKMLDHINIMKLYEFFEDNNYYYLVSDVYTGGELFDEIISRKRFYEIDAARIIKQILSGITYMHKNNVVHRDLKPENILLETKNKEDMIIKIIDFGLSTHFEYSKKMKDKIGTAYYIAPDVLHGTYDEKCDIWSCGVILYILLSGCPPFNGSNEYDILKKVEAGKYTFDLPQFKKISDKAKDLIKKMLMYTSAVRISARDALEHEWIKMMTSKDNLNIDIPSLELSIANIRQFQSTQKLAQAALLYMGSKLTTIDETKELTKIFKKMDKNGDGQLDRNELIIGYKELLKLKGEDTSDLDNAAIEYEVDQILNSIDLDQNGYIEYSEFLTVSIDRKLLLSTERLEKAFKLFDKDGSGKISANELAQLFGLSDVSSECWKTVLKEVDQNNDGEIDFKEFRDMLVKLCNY
Compound,growth inhibition [1],inhibition [2],inhibition [3],growth inhibition [4],outcome [5],outcome [6],outcome [7],outcome [8]
COc1ccccc1-n1ccnc1SCC(=O)Nc1cccc(C(F)(F)F)c1,96% (active),1% (inactive),-2% (inactive),95% (active),inactive,inactive,inactive,inactive
CN1CC[C@@H](Oc2cc(NC(=O)Nc3ccc(Cl)c(C(F)(F)F)c3)ccc2Cl)C1,68% (active),17% (inactive),0% (inactive),100% (active),inactive,inactive,inactive,inactive
CCN(CC)S(=O)(=O)c1ccc(Cl)c(C(=O)Nc2ccc3nc(C)sc3c2)c1,94% (active),9% (inactive),-4% (inactive),96% (active),inactive,inactive,inactive,inactive
O=C(Nc1ccc(C(=O)OCC2CCCCC2)cc1)N[C@@H](Cc1ccc(O)cc1)C(=O)NC1CCN(Cc2ccc(O)cc2)C1 (some centres undefined),-4% (inactive),6% (inactive),-1% (inactive),91% (active),inactive,inactive,inactive,inactive
Nc1cc(-c2ccc3c(N)nccc3c2)ccc1Cl,4% (inactive),1% (inactive),-2% (inactive),91% (active),inactive,inactive,inactive,inactive
CN1CCCC1CCCOC(=O)c1ccc(N)cc1 (centres undefined),2% (inactive),8% (inactive),-2% (inactive),101% (active),inactive,inactive,inactive,inactive
CCCCCN1CCCC(NS(=O)(=O)c2ccc(C(=O)Nc3cccc(C(F)(F)F)c3)cc2)C1 (centres undefined),3% (inactive),30% (inactive),5% (inactive),97% (active),inactive,inactive,inactive,inactive
O=C(NC1CC1)c1cnc(N2CCC(c3ccccc3)CC2)c(Cl)c1,95% (active),6% (inactive),0% (inactive),94% (active),inactive,inactive,inactive,inactive
Nc1ncc(Cc2cc(Cl)c(N)c3ncccc23)c(N)n1,95% (active),5% (inactive),1% (inactive),89% (active),inactive,inactive,inactive,inactive
Cc1ccc(O)cc1C[C@@H]1C(=O)CC[C@@]2(C)[C@H]1CC[C@]2(C)O,-6% (inactive),4% (inactive),1% (inactive),96% (active),inactive,inactive,inactive,inactive
O=S(=O)(Nc1ccc(CCN2CCC(N3CCCCC3)CC2)cc1)c1cccc(C(F)(F)F)c1,15% (inactive),20% (inactive),-3% (inactive),101% (active),inactive,inactive,inactive,inactive
CN(C)CCCNCc1ccc(-c2ccc(CNCCOc3ccccc3)cc2)cc1,53% (active),27% (inactive),0% (inactive),100% (active),inactive,inactive,inactive,inactive
CCCCCCOc1ccc(C(=O)NCCC2CCN(CCCCCNC(=O)C=Cc3ccc(Cl)c(Cl)c3)CC2)cc1,10% (inactive),13% (inactive),0% (inactive),99% (active),inactive,inactive,inactive,inactive
COc1ccc(NC(=O)[C@H](CC(C)C)Nc2cc(C)nc(NCCc3cccs3)n2)cc1,68% (active),5% (inactive),4% (inactive),100% (active),inactive,inactive,inactive,inactive
COc1cccc(Nc2nc(NCCO)c3ccccc3n2)c1,88% (active),1% (inactive),-6% (inactive),99% (active),inactive,inactive,inactive,inactive
O=C(Nc1ccc(-c2cccc(-c3nc4ccc(C(F)(F)F)cc4[nH]3)c2)cc1)c1ccncc1,23% (inactive),63% (active),-4% (inactive),101% (active),inactive,inactive,inactive,inactive
CN1CCC(NCc2ccc(-c3ccc(S(=O)(=O)NCc4ccccc4)s3)cc2)CC1,95% (active),77% (active),-3% (inactive),99% (active),inactive,inactive,inactive,inactive
CC(CN(C)C)C(=O)Nc1cccc(-c2ccc(-c3nc4ccc(C(F)(F)F)cc4[nH]3)cc2)c1 (centres undefined),97% (active),26% (inactive),-2% (inactive),99% (active),inactive,inactive,inactive,inactive
O=C(Cc1cccnc1)N(Cc1ccc(-c2ccc(CNCc3cccnc3)cn2)cc1)C1CCN(Cc2ccccc2)CC1,6% (inactive),8% (inactive),-3% (inactive),93% (active),inactive,inactive,inactive,inactive

Compound,growth inhibition [1],inhibition [2],inhibition [3],growth inhibition [4],outcome [5],outcome [6],outcome [7],outcome [8]
O=C(/C=C/c1ccc(Cl)c(Cl)c1)N1CCC(CN2CCC(c3nc4ccccc4n3CCCO)CC2)CC1,-4% (inactive),60% (active),-8% (inactive),96% (active),inactive,inactive,inactive,inactive
Cc1ccc(-c2noc(=O)n2CC(=O)Nc2ccccc2-c2ccccc2)cc1,86% (active),-1% (inactive),2% (inactive),100% (active),inactive,inactive,inactive,inactive
COCCn1ccc2c3c(N)nc(N)nc3ccc21,29% (inactive),43% (inactive),-2% (inactive),93% (active),inactive,inactive,inactive,inactive
Cc1cc2nc(-c3ccc(C(=O)NCc4cccc(F)c4)cc3)[nH]c2cc1C,6% (inactive),-5% (inactive),-5% (inactive),91% (active),inactive,inactive,inactive,inactive
O=C(Nc1ccc(S(=O)(=O)NCCCN2CCOCC2)cc1)c1cc(-c2ccccc2)n[nH]1,29% (inactive),16% (inactive),1% (inactive),82% (active),inactive,inactive,inactive,inactive
Cc1nc2ccc(NC(=O)Nc3ccnc4ccc(C(F)(F)F)cc34)cc2o1,24% (inactive),20% (inactive),-7% (inactive),89% (active),inactive,inactive,inactive,inactive
Cc1[nH]c2ccccc2c1C(=O)C(C)Sc1nnc(-c2ccccc2F)o1 (centres undefined),99% (active),24% (inactive),-2% (inactive),99% (active),inactive,inactive,inactive,inactive
Cc1[nH]c(C)c(-c2ccc(Oc3ccc(Cl)cc3Cl)cc2)c(=O)c1Br,94% (active),3% (inactive),-5% (inactive),98% (active),inactive,inactive,inactive,inactive
CN(C)CCOc1ccc(-c2cc(-c3ccc(Cl)c(O)c3)c(-c3ccncc3)[nH]2)cc1,92% (active),54% (active),5% (inactive),98% (active),inactive,inactive,inactive,inactive
CC(C)Cc1cn(-c2nc(C(=N)N)cs2)c2cc(Cl)ccc12,98% (active),98% (active),-1% (inactive),100% (active),inactive,inactive,inactive,inactive
Cc1noc(C)c1CN1Cc2ccccc2OC2(CCN(Cc3c[nH]c4cnccc34)CC2)C1,12% (inactive),19% (inactive),-2% (inactive),89% (active),inactive,inactive,inactive,inactive
O=C(CCC1CCCCC1=O)c1ccccc1 (centres undefined),3% (inactive),0% (inactive),-4% (inactive),91% (active),inactive,inactive,inactive,inactive
CCCCCCn1c(Sc2ccc(C#N)c([N+](=O)[O-])c2)nnc1-c1cccs1,60% (active),26% (inactive),-4% (inactive),97% (active),inactive,inactive,inactive,inactive
Cc1ccccc1OCC(O)CN1CCC(C2CCN(CC(O)COc3ccccc3C)CC2)CC1 (centres undefined),51% (active),12% (inactive),-4% (inactive),100% (active),inactive,inactive,inactive,inactive
O=C(NCCCCCN1CCC(c2c[nH]c3ccccc23)CC1)Nc1cccc(C(F)(F)F)c1,11% (inactive),51% (active),-1% (inactive),97% (active),inactive,inactive,inactive,inactive
COc1ccc(NC(=O)c2ccc3[nH]c(-c4ccc(Cl)cc4)cc3c2)cc1OCCN(C)C,78% (active),32% (inactive),2% (inactive),100% (active),inactive,inactive,inactive,inactive
CS(=O)(=O)c1ccc(CNCc2ccc(-c3cccc(-c4nc5ccccc5[nH]4)c3)cc2)cc1,88% (active),17% (inactive),-7% (inactive),100% (active),inactive,inactive,inactive,inactive
COc1ccc(CCNCC(O)COc2nccc3c(S(=O)(=O)N4CCCNCC4)cccc23)cc1OC (centres undefined),-5% (inactive),59% (active),-6% (inactive),96% (active),inactive,inactive,inactive,inactive
COc1cc2nc(N3CCC(CNC(=O)c4ccc(-c5ccc(C#N)cc5)cc4)CC3)nc(N)c2cc1OC,99% (active),21% (inactive),-4% (inactive),100% (active),inactive,inactive,inactive,inactive
